Source: paper PMC5540273 (PLoS ONE, 2017)

Tests used:
Conditions in all cases: concentration: 1 μM, replicates: in singlicate; n = 1
p38-beta = test system: T1, p38-beta
T1 construct: gene MAPK11

p38-delta = test system: p38-delta
p38-gamma = test system: T2, p38-gamma
T2 construct: gene MAPK12
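Further: KINOMEscan kinase panel screen.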

SMILES | %Inh (p38-beta) | %Inh (p38-delta) | %Inh (p38-gamma)
CS(=O)(=O)CCNCc1ccc(-c2ccc3ncnc(Nc4ccc(OCc5ccccc5)c(Cl)c4)c3c2)o1.Cl [GW574783] | 0% | 21% | 0%
Oc1ccc2ncnc(Nc3ccc(OCc4ccccc4)cc3)c2c1 [GI262866] | 0% | 36% | 0%
CS(=O)(=O)CCNCc1nc(-c2ccc3ncnc(Nc4ccc(OCc5cccc(F)c5)c(Cl)c4)c3c2)cs1.Cl [GW583340] | 0% | 47% | 0%
Nc1n[nH]c2nnc(-c3ccccc3)cc12 [SB-517389] | 0% | 39% | 0%
Nc1nc(-c2cccnc2)c(-c2ccnc3ccccc23)s1 [GW684083] | 0% | 27% | 0%
COc1ccc(NC(=O)Nc2ccc(C)c(-c3ccc(C(=O)Nc4ccncc4)cc3)c2)cc1 [GSK1398475] | 0% | 37% | 0%
CC(C)N1CCC(n2cnc(-c3ccc(F)cc3)c2-c2ccnc(N)n2)CC1 [SB-223132] | 23% | 0% | 60%
COc1ccc(NC(=O)c2ccc(-c3cc(-c4nnc(C)o4)ccc3C)cc2)cc1 [GW595885] | 33% | 17% | 0%
Nc1nc(-c2ccc3c(N)n[nH]c3c2)cc(N2CCCCC2)n1 [GSK2228768] | 0% | 19% | 0%
Nc1nc(-c2ccccn2)c(-c2ccnc3ccccc23)s1 [GW548057] | 0% | 29% | 0%
CCc1nc(-c2cccc(C)c2)c(-c2ccnc(NC(=O)c3ccccc3)c2)s1 | 68% | – | 32%
CCC(CC)(CC)n1cnc2c(N)ncnc21 [SKF-97620] | 8% | 0% | 1%
